# In PubChem BioAssay (Tox21):
# Values without a mark were called inactive. Records with an inconclusive call do not appear. Entries that show only a call come without a potency. The source made the active and inactive calls. Calls come from the whole dose curve; as a rule, active = well fitted curve in the direction sought with a large enough effect in the repeat runs; inconclusive = weak or mixed curves; inactive = no such curve, though single readings can be large; an effect the other way counts as inactive or inconclusive.
# Tests used:
# [1] = A CellTox Green Cytotoxicity Assay to monitor cytotoxicity in HEK293 cells - 24 hour (AID 1224875); note: nearly all actives have a fitted effect of over 45% in size; note: potency is the fitted concentration of half-maximal effect
# Procedure, shortened: (§1)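 Homogeneous no-lysis format: HEK293 cell suspension mixed with CellTox Green reagent, seeded, incubated 5 h at 37 C/5% CO2, then dosed by pintool with compound in DMSO.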
# [2] = A CellTox Green Cytotoxicity Assay to monitor cytotoxicity in HepG2 cells - 16 hour (AID 1224876); note: nearly all actives have a fitted effect of over 45% in size; note: potency is the fitted concentration of half-maximal effect
# Procedure, shortened: (§2)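 Fluorescent DNA-binding dye, 600 HepG2 cells/well, 5 h preincubation then compound in DMSO; same plates read at 0–40 h, 37 C.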
# [3] = qHTS RealTime-Glo MT Cell Viability Assay in HepG2 cells - 32 hour (AID 1224877); note: nearly all actives have a fitted effect of over 55% in size; note: potency is the fitted concentration of half-maximal effect
# Procedure, shortened: (§3)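 Cells + NanoLuc/prosubstrate dispensed (600 cells/well) → 5 h at 37 C/5% CO2 → compounds in DMSO transferred → 40 h incubation at 37 C, luminescence read at 0, 8, 16, 24, 32, 40 h.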
# [4] = A CellTox Green Cytotoxicity Assay to monitor cytotoxicity in HepG2 cells - 24 hour (AID 1224878); note: nearly all actives have a fitted effect of over 45% in size; note: potency is the fitted concentration of half-maximal effect
# Procedure, shortened: as §2
# [5] = A CellTox Green Cytotoxicity Assay to monitor cytotoxicity in HepG2 cells - 40 hour (AID 1224879); note: nearly all actives have a fitted effect of over 40% in size; note: potency is the fitted concentration of half-maximal effect
# Procedure, shortened: as §2
# [6] = A CellTox Green Cytotoxicity Assay to monitor cytotoxicity in HEK293 cells - 32 hour (AID 1224881); note: nearly all actives have a fitted effect of over 40% in size; note: potency is the fitted concentration of half-maximal effect
# Procedure, shortened: as §1
# [7] = A CellTox Green Cytotoxicity Assay to monitor cytotoxicity in HepG2 cells - 0 hour (AID 1224882); note: nearly all actives have a fitted effect of over 35% in size
# Procedure, shortened: as §2
# [8] = A CellTox Green Cytotoxicity Assay to monitor cytotoxicity in HepG2 cells - 32 hour (AID 1224883); note: nearly all actives have a fitted effect of over 50% in size; note: potency is the fitted concentration of half-maximal effect
# Procedure, shortened: as §2
# [9] = A CellTox Green Cytotoxicity Assay to monitor cytotoxicity in HEK293 cells - 8 hour (AID 1224884); note: nearly all actives have a fitted effect of over 35% in size; note: potency is the fitted concentration of half-maximal effect
# Procedure, shortened: as §1
# [10] = qHTS RealTime-Glo MT Cell Viability Assay in HepG2 cells - 16 hour (AID 1224885); note: nearly all actives have a fitted effect of over 50% in size; note: potency is the fitted concentration of half-maximal effect
# Procedure, shortened: as §3
# [11] = qHTS RealTime-Glo MT Cell Viability Assay in HEK293 cells - 24 hour (AID 1224886); note: nearly all actives have a fitted effect of over 50% in size; note: potency is the fitted concentration of half-maximal effect
# Procedure, shortened: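 Tox21 10K qHTS, HEK293, 600 cells/well, RealTime-Glo reagent co-dispensed with cells; 5 h preincubation, compound by pintool, 37 C, luminescence at 0–40 h.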
# [12] = qHTS RealTime-Glo MT Cell Viability Assay in HEK293 cells - 8 hour (AID 1224887); note: nearly all actives have a fitted effect of over 50% in size; note: potency is the fitted concentration of half-maximal effect
# Procedure, shortened: (§4)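 Measured as luminescence from the same continuously cultured HEK293 wells at successive time points (0, 8, 16, 24, 32, 40 h) after compound addition. Reagent present from seeding; dosing at 5 h; incubation 37 C.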
# [13] = A CellTox Green Cytotoxicity Assay to monitor cytotoxicity in HEK293 cells - 16 hour (AID 1224888); note: nearly all actives have a fitted effect of over 35% in size; note: potency is the fitted concentration of half-maximal effect
# Procedure, shortened: as §1
# [14] = qHTS RealTime-Glo MT Cell Viability Assay in HepG2 cells - 0 hour (AID 1224889); note: nearly all actives have a fitted effect of over 50% in size
# Procedure, shortened: as §3
# [15] = A CellTox Green Cytotoxicity Assay to monitor cytotoxicity in HepG2 cells - 8 hour (AID 1224890); note: nearly all actives have a fitted effect of over 45% in size; note: potency is the fitted concentration of half-maximal effect
# Procedure, shortened: as §2
# [16] = target: Androgen receptor (Homo sapiens) (UniProt P10275); experiment: qHTS assay to identify small molecule antagonists of the androgen receptor (AR) signaling pathway using the MDA cell line in the presence of 0.5 nM R1881 (AID 1259243); note: nearly all actives have a fitted effect of over 50% in size; note: potency is the fitted concentration of half-maximal effect
# Sequence of Androgen receptor (Homo sapiens) (P10275 whole entry, looked up): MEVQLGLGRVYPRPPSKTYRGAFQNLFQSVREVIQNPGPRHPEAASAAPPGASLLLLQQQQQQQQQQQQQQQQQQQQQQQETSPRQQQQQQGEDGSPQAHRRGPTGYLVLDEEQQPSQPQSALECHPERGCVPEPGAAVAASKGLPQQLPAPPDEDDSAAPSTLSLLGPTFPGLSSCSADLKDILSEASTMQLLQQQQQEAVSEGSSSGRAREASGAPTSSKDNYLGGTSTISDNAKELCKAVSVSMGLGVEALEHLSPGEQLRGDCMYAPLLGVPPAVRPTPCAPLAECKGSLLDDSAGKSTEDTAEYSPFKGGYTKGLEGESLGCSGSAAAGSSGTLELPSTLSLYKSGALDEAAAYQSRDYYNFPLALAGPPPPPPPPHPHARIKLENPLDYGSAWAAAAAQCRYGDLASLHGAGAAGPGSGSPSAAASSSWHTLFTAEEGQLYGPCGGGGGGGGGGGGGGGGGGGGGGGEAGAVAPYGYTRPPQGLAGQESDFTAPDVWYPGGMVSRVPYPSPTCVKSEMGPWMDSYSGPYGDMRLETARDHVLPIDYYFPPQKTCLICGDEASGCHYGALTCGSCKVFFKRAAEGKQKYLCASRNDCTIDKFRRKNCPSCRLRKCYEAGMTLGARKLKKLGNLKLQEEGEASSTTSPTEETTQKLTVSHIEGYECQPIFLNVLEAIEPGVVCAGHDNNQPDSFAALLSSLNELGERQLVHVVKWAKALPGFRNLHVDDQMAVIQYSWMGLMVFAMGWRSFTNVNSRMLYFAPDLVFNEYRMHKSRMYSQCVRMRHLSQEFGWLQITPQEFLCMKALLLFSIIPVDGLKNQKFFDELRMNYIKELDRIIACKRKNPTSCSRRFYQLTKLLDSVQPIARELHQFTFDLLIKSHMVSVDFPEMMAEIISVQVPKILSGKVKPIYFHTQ
# Procedure, shortened: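 Cells: MDA-kb2 (MMTV-luc). Stimulus: 0.5 nM R1881. Time: 16 hr, 37C, no CO2. Detection: ONE-Glo luminescence after 30 min at RT.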
# [17] = target: Estrogen receptor (Homo sapiens) (UniProt P03372); experiment: qHTS assay to identify small molecule antagonists of the estrogen receptor alpha (ER-alpha) signaling pathway using the BG1 cell line in the presence of 0.1 nM 17-beta-estradiol (AID 1259244); note: nearly all actives have a fitted effect of over 50% in size
# Sequence of Estrogen receptor (Homo sapiens) (P03372 whole entry, looked up): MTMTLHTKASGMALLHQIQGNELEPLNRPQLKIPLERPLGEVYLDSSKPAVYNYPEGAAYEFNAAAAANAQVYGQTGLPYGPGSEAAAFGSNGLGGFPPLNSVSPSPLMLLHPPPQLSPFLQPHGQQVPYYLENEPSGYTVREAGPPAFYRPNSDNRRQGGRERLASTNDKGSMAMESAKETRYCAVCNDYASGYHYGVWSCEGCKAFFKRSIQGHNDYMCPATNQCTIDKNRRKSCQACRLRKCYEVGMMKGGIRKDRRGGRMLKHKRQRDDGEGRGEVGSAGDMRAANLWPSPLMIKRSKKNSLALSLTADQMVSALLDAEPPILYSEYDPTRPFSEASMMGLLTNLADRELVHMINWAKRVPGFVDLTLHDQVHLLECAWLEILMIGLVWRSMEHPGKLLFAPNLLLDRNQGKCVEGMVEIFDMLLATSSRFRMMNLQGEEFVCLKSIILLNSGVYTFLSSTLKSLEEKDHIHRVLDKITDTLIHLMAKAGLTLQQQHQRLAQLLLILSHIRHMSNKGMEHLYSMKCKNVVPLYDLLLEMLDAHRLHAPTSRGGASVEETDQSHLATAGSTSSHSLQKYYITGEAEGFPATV
# Procedure, shortened: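 Seeding of stripped-serum-adapted VM7Luc4E2 cells, 24 h attachment, compound transfer, then 0.1 nM final 17beta-estradiol; after 22 h incubation, ONE-Glo reagent and luminescence reading.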
# [18] = qHTS RealTime-Glo MT Cell Viability Assay in HEK293 cells - 0 hour (AID 1224880)
# Procedure, shortened: as §4
# [19] = qHTS assay to identify small molecule antagonists of the androgen receptor (AR) signaling pathway using the MDA cell line in the presence of 0.5 nM R1881 - cell viability counter screen (AID 1259242); note: nearly all actives have a fitted effect of over 45% in size
# Procedure, shortened: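 Human breast carcinoma MDA-kb2 cells, cultured without CO2, receive compounds alongside 0.5 nM (final) R1881 agonist. After 16 hr at 37C, viability is taken as live-cell protease signal.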
# [20] = qHTS assay to identify small molecule antagonists of the estrogen receptor alpha (ER-alpha) signaling pathway using the BG1 cell line in the presence of 0.1 nM 17-beta-estradiol - cell viability counter screen (AID 1259241); note: potency is the fitted concentration of half-maximal effect; nearly all actives have a fitted effect of over 40% in size
# Procedure, shortened: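 The cell line endogenously expresses full-length ER-alpha and carries four EREs driving luciferase. Cells are cultured 5 days hormone-free, treated 22 hr with compounds and 0.1 nM estradiol, then viability is read by fluorescence.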
Compound,Potency [1],Potency [2],Potency [3],Potency [4],Potency [5],Potency [6],Potency [7],Potency [8],Potency [9],Potency [10],Potency [11],Potency [12],Potency [13],Potency [14],Potency [15],Potency [16],Potency [17],Potency [18],Potency [19],Potency [20]
CCN(CC)c1ccc(N=Nc2ccccc2)cc1,inactive,inactive,inactive,inactive,inactive,inactive,inactive,inactive,inactive,inactive,49 µM (active),43.6 µM (active),inactive,inactive,inactive,inactive,inactive,–,–,–
CC/C=C(\C)C=O,inactive,inactive,inactive,inactive,inactive,inactive,–,inactive,inactive,inactive,inactive,inactive,inactive,inactive,inactive,–,inactive,inactive,inactive,–
CCc1cccc(CC)c1,inactive,inactive,inactive,inactive,inactive,inactive,–,inactive,inactive,inactive,inactive,inactive,inactive,inactive,inactive,inactive,inactive,inactive,inactive,–
O=C(c1ccccc1)c1ccc(Cl)cc1,inactive,inactive,inactive,inactive,inactive,inactive,–,inactive,inactive,inactive,inactive,inactive,inactive,inactive,inactive,–,inactive,inactive,–,–
Nc1ccc(Cl)c([N+](=O)[O-])c1,inactive,inactive,inactive,inactive,inactive,inactive,–,inactive,inactive,inactive,inactive,inactive,inactive,inactive,inactive,24.3 µM (active),–,inactive,inactive,–
CN(C[C@@H](CC[N+]12CCC(C3CCCCC3)(CC1)CC2)c1ccc(Cl)c(Cl)c1)C(=O)c1cc(C(F)(F)F)cc(C(F)(F)F)c1,24.5 µM (active),24.5 µM (active),24.5 µM (active),24.5 µM (active),24.5 µM (active),34.7 µM (active),–,24.5 µM (active),43.6 µM (active),21.9 µM (active),3.09 µM (active),3.47 µM (active),24.5 µM (active),–,38.9 µM (active),68.6 µM (active),–,inactive,–,54.5 µM (active)
Cn1ccnc1,inactive,inactive,inactive,inactive,inactive,inactive,–,inactive,inactive,inactive,inactive,inactive,inactive,inactive,inactive,–,inactive,inactive,–,–
